Data: PubChem BioAssay (NCI)
Compounds without any hit were thinned out: in the full panel of roughly 79,000, 15% have a hit. Active and inactive are the calls of the source. Rule as the data show it: active = growth inhibition above about 70%; inactive = the rest.

Tests used:
[1] = NCI Yeast Anticancer Drug Screen. Data for the rad52 strain (AID 147);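 also: 0% = growth of vehicle-treated control cultures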; settings: S. cerevisiae rad52 mutant growth inhibition, hits give high values
Summary of the method: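 The repair-mutant yeast strain was incubated with compounds, then growth was read and inhibition derived relative to vehicle.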

[2] = NCI Yeast Anticancer Drug Screen. Data for the wt1 strain (AID 149);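 also: 0% = growth of vehicle-treated wt1 cultures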; settings: S. cerevisiae wt1 strain (SPY 50644) growth inhibition, hits give high values
Summary of the method: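 The wt1 strain was treated with compounds, and growth was compared with vehicle-treated cultures to give inhibition.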

[3] = NCI Yeast Anticancer Drug Screen. Data for the rad50EPP+ strain (AID 151);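 also: 0% = growth of vehicle-treated control cultures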; settings: S. cerevisiae rad50 mutant strain, hits give high values
Summary of the method: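 Vehicle-normalised growth inhibition; rad50EPP+ yeast strain, altered in DNA damage repair, compound-treated.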

[4] = NCI Yeast Anticancer Drug Screen. Data for the rad50 strain (AID 155);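 also: 0% = growth of vehicle-only cultures of the same strain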; settings: S. cerevisiae rad50 strain growth inhibition, hits give high values
Summary of the method: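 Cells are treated with compound, grown, and their growth is then scored against vehicle-only cultures of the same repair-deficient yeast strain.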

[5] = NCI Yeast Anticancer Drug Screen. Data for the mec2-1 strain (AID 157); settings: S. cerevisiae mec2-1 strain, hits give high values
Summary of the method: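 Mutant yeast (mec2-1) grown with compound; growth inhibition relative to vehicle control reported.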

[6] = NCI Yeast Anticancer Drug Screen. Data for the rad14 strain (AID 159);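 also: 0% = growth of vehicle-treated control cultures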; settings: S. cerevisiae rad14 strain growth inhibition, hits give high values
Summary of the method: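 Readout: yeast growth inhibition, referenced to vehicle-only cultures. Strain bears a defined alteration in DNA damage repair.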

[7] = NCI Yeast Anticancer Drug Screen. Data for the sgs1 mgt1 strain (AID 161);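 also: 0% = growth of cultures given vehicle only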; settings: S. cerevisiae sgs1 mgt1 strain, hits give high values
Summary of the method: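 This yeast growth screen uses a strain with defined DNA-repair lesions; compound-treated growth is compared with vehicle-treated growth.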

[8] = NCI Yeast Anticancer Drug Screen. Data for the CLN2oe strain (AID 163);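 also: 0% = growth of vehicle-only control cultures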; settings: S. cerevisiae CLN2oe strain, hits give high values
Summary of the method: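 Compounds are applied to yeast harbouring a defined cell-cycle control change; reduced growth compared with vehicle-treated controls gives the value.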

[9] = NCI Yeast Anticancer Drug Screen. Data for the cln2 rad14 strain (AID 165);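 also: 0% = growth equal to vehicle treated cultures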; settings: S. cerevisiae cln2 rad14 strain, hits give high values
Summary of the method: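 Readout is yeast growth inhibition versus vehicle-treated controls, using a strain with cln2 and rad14 alterations exposed to compound.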

[10] = NCI Yeast Anticancer Drug Screen. Data for the bub3 strain (AID 167); settings: S. cerevisiae bub3 mutant strain, hits give high values
Summary of the method: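 Part of a panel of yeast mutants defective in DNA damage repair or cell cycle regulation. Each strain is grown with compound, and inhibition is calculated relative to solvent-treated cultures.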

[11] = NCI Yeast Anticancer Drug Screen. Data for the wt2 strain (AID 169);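 also: 0% = growth of vehicle-treated yeast cultures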; settings: S. cerevisiae wt2 strain growth inhibition, hits give high values
Summary of the method: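 Against vehicle-treated controls, the growth of yeast exposed to each compound was compared, and the inhibition was recorded.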

[12] = NCI Yeast Anticancer Drug Screen. Data for the mlh1 strain (AID 171);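 also: 0% = growth of vehicle-treated control cultures of the same strain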; settings: S. cerevisiae mlh1 strain growth inhibition, hits give high values
Summary of the method: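 Measured: yeast growth. Reference: vehicle-treated controls. Organism: strain with a defined alteration affecting DNA damage repair or cell cycle control, treated with compound.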

[13] = NCI Yeast Anticancer Drug Screen. Data for the sgs1 strain (AID 173);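 also: 0% = growth of vehicle-only control cultures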; settings: S. cerevisiae sgs1 mutant, hits give high values
Summary of the method: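 Each compound was added to cultures of the altered yeast strain. Growth was recorded, and inhibition was derived by comparison with vehicle controls.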

[14] = NCI Yeast Anticancer Drug Screen. Data for the mlh1 rad18 strain (AID 175); settings: S. cerevisiae mlh1 rad18 strain growth inhibition, hits give high values
Summary of the method: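 Genetically defined yeast (DNA repair-deficient) exposed to compounds; growth inhibition determined relative to vehicle.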

[15] = NCI Yeast Anticancer Drug Screen. Data for the rad18 strain (AID 177); settings: S. cerevisiae rad18 mutant growth inhibition, hits give high values
Summary of the method: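 Vehicle-treated cultures served as the baseline for scoring compound-induced growth inhibition in DNA-repair-mutant yeast.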

[16] = NCI Yeast Anticancer Drug Screen. Data for the mgt1 strain (AID 153); settings: S. cerevisiae mgt1 mutant growth inhibition, hits give high values
Summary of the method: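 Vehicle-normalized growth inhibition is determined in mgt1 yeast, a strain selected for a defined alteration in DNA repair or cell cycle control.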

[17] = at 5.0 µM (retest, dose inferred, filed as 0.5)
[18] = at 50.0 µM (retest, dose inferred, filed as 5.0)

Measured: growth inhibition

O=C(NCCCCN1CC2CCCC2C1)C(C1CCCCC1)C1CCCCC1 (stereo unspecified)
active: [1]; at 33.0 µM 76% | [1]; at 100.0 µM 98% | [2]; at 33.0 µM 75% | [2]; at 100.0 µM 97% | [4]; at 33.0 µM 85% | [4]; [18] 94% | [4]; at 100.0 µM 79% | [5]; at 33.0 µM 86% | [5]; [18] 93% | [5]; at 100.0 µM 98% | [6]; at 33.0 µM 97% | [6]; at 100.0 µM 99% | [7]; [18] 90% | [7]; at 50.0 µM 76.7% | [8]; at 33.0 µM 87% | [8]; at 100.0 µM 98% | [9]; [18] 96% | [10]; [17] 94% | [10]; at 33.0 µM 90% | [10]; [18] 99% | [10]; at 100.0 µM 98% | [11]; at 33.0 µM 93% | [11]; at 100.0 µM 98% | [12]; at 33.0 µM 91% | [12]; at 100.0 µM 99% | [13]; at 33.0 µM 94% | [13]; at 100.0 µM 98% | [14]; [18] 96% | [14]; at 50.0 µM 73% | [15]; at 33.0 µM 90% | [15]; at 100.0 µM 98%
inactive: [1]; at 1.2 µM 11% | [1]; at 3.7 µM 12% | [1]; at 11.0 µM 35% | [2]; at 1.2 µM 3% | [2]; at 3.7 µM 6% | [2]; at 11.0 µM 14% | [3]; at 1.2 µM 0% | [3]; at 3.7 µM 1% | [3]; at 11.0 µM 2% | [3]; at 33.0 µM 3% | [3]; at 100.0 µM -3% | [4]; at 1.2 µM 7% | [4]; at 3.7 µM 4% | [4]; [17] 35% | [4]; at 11.0 µM 34% | [4]; at 50.0 µM 67.2% | [5]; at 1.2 µM 13% | [5]; at 3.7 µM 15% | [5]; [17] 17% | [5]; at 11.0 µM 39% | [5]; at 50.0 µM 5.4% | [6]; at 1.2 µM 9% | [6]; at 3.7 µM 12% | [6]; at 11.0 µM 52% | [7]; [17] 23% | [8]; at 1.2 µM 11% | [8]; at 3.7 µM 13% | [8]; at 11.0 µM 32% | [9]; [17] 22% | [9]; at 50.0 µM 43.9% | [10]; at 1.2 µM 10% | [10]; at 3.7 µM 11% | [10]; at 11.0 µM 42% | [10]; at 50.0 µM 61.5% | [11]; at 1.2 µM 2% | [11]; at 3.7 µM 5% | [11]; at 11.0 µM 25% | [12]; at 1.2 µM 7% | [12]; at 3.7 µM 5% | [12]; at 11.0 µM 25% | [13]; at 1.2 µM 9% | [13]; at 3.7 µM 11% | [13]; at 11.0 µM 34% | [14]; [17] 16% | [15]; at 1.2 µM 16% | [15]; at 3.7 µM 23% | [15]; at 11.0 µM 49%

O=Cc1ccccc1C=O
inactive: [1]; at 1.2 µM -13% | [1]; at 3.7 µM -11% | [1]; at 11.0 µM -7% | [1]; at 33.0 µM 4% | [2]; at 1.2 µM -35% | [2]; at 3.7 µM -31% | [2]; at 11.0 µM -17% | [2]; at 33.0 µM 0% | [3]; at 1.2 µM -8% | [3]; at 3.7 µM -13% | [3]; at 11.0 µM -2% | [3]; at 33.0 µM 6% | [3]; at 100.0 µM 34% | [4]; at 1.2 µM 14% | [4]; at 3.7 µM 12% | [4]; [17] -6% | [4]; at 11.0 µM 19% | [4]; at 33.0 µM 28% | [4]; [18] 16% | [4]; at 50.0 µM 44.6% | [5]; at 1.2 µM -17% | [5]; at 3.7 µM -22% | [5]; [17] -8% | [5]; at 11.0 µM -12% | [5]; at 33.0 µM 32% | [5]; [18] 32% | [6]; at 1.2 µM -17% | [6]; at 3.7 µM -12% | [6]; at 11.0 µM -8% | [6]; at 33.0 µM 23% | [7]; [17] -3% | [7]; [18] 43% | [7]; at 50.0 µM 40.3% | [8]; at 1.2 µM 4% | [8]; at 3.7 µM 7% | [8]; at 11.0 µM 3% | [8]; at 33.0 µM 22% | [9]; [17] 5% | [9]; at 50.0 µM 13.6% | [10]; at 1.2 µM 6% | [10]; at 3.7 µM 17% | [10]; [17] -32% | [10]; at 11.0 µM 14% | [10]; at 33.0 µM 23% | [10]; at 50.0 µM 24.4% | [11]; at 1.2 µM -20% | [11]; at 3.7 µM -26% | [11]; at 11.0 µM -15% | [11]; at 33.0 µM -35% | [12]; at 1.2 µM -6% | [12]; at 3.7 µM -5% | [12]; at 11.0 µM 1% | [12]; at 33.0 µM 36% | [13]; at 1.2 µM -19% | [13]; at 3.7 µM -25% | [13]; at 11.0 µM -15% | [13]; at 33.0 µM 2% | [14]; [17] -23% | [14]; [18] 48% | [15]; at 1.2 µM -4% | [15]; at 3.7 µM -5% | [15]; at 11.0 µM 0% | [15]; at 33.0 µM 26%
active: [1]; at 100.0 µM 73% | [2]; at 100.0 µM 90% | [4]; at 100.0 µM 89% | [5]; at 50.0 µM 80.5% | [5]; at 100.0 µM 90% | [6]; at 100.0 µM 86% | [8]; at 100.0 µM 85% | [9]; [18] 74% | [10]; [18] 76% | [10]; at 100.0 µM 81% | [11]; at 100.0 µM 86% | [12]; at 100.0 µM 84% | [13]; at 100.0 µM 72% | [14]; at 50.0 µM 82% | [15]; at 100.0 µM 88%

O=c1c2ccccc2nc(-c2cccc([N+](=O)[O-])c2)n1O
active: [1]; at 11.0 µM 83% | [1]; at 33.0 µM 91% | [1]; at 100.0 µM 91% | [2]; at 33.0 µM 84% | [2]; at 100.0 µM 90% | [16]; at 33.0 µM 85% | [16]; at 100.0 µM 90% | [4]; at 11.0 µM 76% | [4]; at 33.0 µM 89% | [4]; [18] 97% | [4]; at 50.0 µM 97.8% | [4]; at 100.0 µM 91% | [6]; at 3.7 µM 73%
inactive: [1]; at 1.2 µM 17% | [1]; at 3.7 µM 45% | [2]; at 1.2 µM 12% | [2]; at 3.7 µM 21% | [2]; at 11.0 µM 60% | [3]; at 1.2 µM -9% | [3]; at 3.7 µM -5% | [3]; at 11.0 µM 13% | [3]; at 33.0 µM 35% | [3]; at 100.0 µM 65% | [16]; at 1.2 µM 13% | [16]; at 3.7 µM 21% | [16]; at 11.0 µM 52% | [4]; at 1.2 µM 14% | [4]; at 3.7 µM 31% | [4]; [17] 12% | [6]; at 1.2 µM 36%
